Source: PubChem BioAssay AID1159580 (chemical genetic matrix, 2015)
Among all 5,500 compounds or so, about 2,000 (36%) were called active. Roughly 18% stayed inconclusive and do not appear here. Rule as the data show it: active = normalized growth mostly below about 0.91 (no sharp cut-off); inconclusive = no clear call, values can overlap the other calls; inactive = mostly above about 0.92. The list shows a part of the results.

Test: chemical genetic growth profiling, strain panel (AID 1159580);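 also: tested at 20 µM; growth read once vehicle control cultures reached saturation at 30 °C; 1 = growth at the plate median or of vehicle wells; lower values mean less growth of the strain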
Conditions: growth OD

Measured: normalized growth

CC(=O)C1CCC2C3CCC4C[C@H](O)CCC4(C)C3C[C@H](O)C12C (some centres not stated)
inactive: S. cerevisiae deletion strains, locus YJL187C, strain SWE1, hits give low values 0.965 | S. cerevisiae deletion strains, locus YJR066W, strain TOR1, hits give low values 0.923 | S. cerevisiae deletion strains, locus YKL009W, strain mrt4, hits give low values 1.02 | S. cerevisiae deletion strains, locus YKL068W, hits give low values 0.992 | S. cerevisiae deletion strains, locus YKL085W, strain MDH1 (second series), hits give low values 0.987 | S. cerevisiae deletion strains, locus YKL085W, strain MDH1, hits give low values 0.987 | S. cerevisiae deletion strains, locus YKL160W, strain elf1, hits give low values 0.964 | S. cerevisiae deletion strains, locus YKR001C, strain vps1, hits give low values 1.04 | S. cerevisiae deletion strains, locus YKR026C, strain gcn3, hits give low values 0.962 | S. cerevisiae deletion strains, locus YKR091W, strain srl3, hits give low values 0.972 | S. cerevisiae deletion strains, locus YLL001W, strain dnm1, hits give low values 0.98 | S. cerevisiae deletion strains, locus YLL026W, hits give low values 0.968 | S. cerevisiae deletion strains, locus YLL041C, strain sdh2, hits give low values 0.963 | S. cerevisiae deletion strains, locus YLR027C, strain aat2, hits give low values 0.985 | S. cerevisiae deletion strains, locus YLR039C, strain RIC1, hits give low values 1.21 | S. cerevisiae deletion strains, locus YLR058C, strain SHM2, hits give low values 1.05 | S. cerevisiae deletion strains, locus YLR102C, strain apc9, hits give low values 1.01 | S. cerevisiae deletion strains, locus YLR113W, strain HOG1, hits give low values 1.12 | S. cerevisiae deletion strains, locus YLR221C, strain rsa3, hits give low values 0.984 | S. cerevisiae deletion strains, locus YLR258W, strain gsy2, hits give low values 0.962 | S. cerevisiae deletion strains, locus YLR262C, strain YPT6 (second series), hits give low values 0.991 | S. cerevisiae deletion strains, locus YLR262C, strain YPT6, hits give low values 1.19 | S. cerevisiae deletion strains, locus YLR268W, strain sec22, hits give low values 1.02 | S. cerevisiae deletion strains, locus YLR320W, strain mms22, hits give low values 0.99 | S. cerevisiae deletion strains, locus YLR330W, strain CHS5, hits give low values 1.03 | S. cerevisiae deletion strains, locus YLR342W, strain FKS1, hits give low values 0.977 | S. cerevisiae deletion strains, locus YLR357W, strain rsc2, hits give low values 0.98 | S. cerevisiae deletion strains, locus YLR370C, strain arc18, hits give low values 0.98 | S. cerevisiae deletion strains, locus YLR371W, strain rom2, hits give low values 1.02 | S. cerevisiae deletion strains, locus YLR384C, strain iki3, hits give low values 0.97 | S. cerevisiae deletion strains, locus YLR418C, strain cdc73, hits give low values 1.07 | S. cerevisiae deletion strains, locus YML016C, strain PPZ1, hits give low values 1.03 | S. cerevisiae deletion strains, locus YML032C, strain rad52, hits give low values 1.01 | S. cerevisiae deletion strains, locus YML120C, strain ndi1, hits give low values 1 | S. cerevisiae deletion strains, locus YML124C, strain tub3, hits give low values 0.998 | S. cerevisiae deletion strains, locus YMR058W, strain fet3, hits give low values 0.968 | S. cerevisiae deletion strains, locus YMR078C, strain ctf18, hits give low values 0.989 | S. cerevisiae deletion strains, locus YMR125W, strain sto1, hits give low values 0.943 | S. cerevisiae deletion strains, locus YMR129W, hits give low values 0.973 | S. cerevisiae deletion strains, locus YMR205C, strain PFK2, hits give low values 0.987 | S. cerevisiae deletion strains, locus YMR223W, strain ubp8, hits give low values 1.03 | S. cerevisiae deletion strains, locus YMR231W, strain pep5, hits give low values 0.978 | S. cerevisiae deletion strains, locus YMR307W, strain GAS1, hits give low values 1.34 | S. cerevisiae deletion strains, locus YNL067W, strain RPL9B, hits give low values 1.02 | S. cerevisiae deletion strains, locus YNL071W, strain lat1, hits give low values 0.975 | S. cerevisiae deletion strains, locus YNL183C, strain NPR1, hits give low values 0.956 | S. cerevisiae deletion strains, locus YNL209W, strain ssb2, hits give low values 0.967 | S. cerevisiae deletion strains, locus YNL233W, strain BNI4, hits give low values 1.07 | S. cerevisiae deletion strains, locus YNL248C, strain rpa49, hits give low values 0.975 | S. cerevisiae deletion strains, locus YNL250W, strain rad50, hits give low values 0.999 | S. cerevisiae deletion strains, locus YNL271C, strain bni1, hits give low values 1.01 | S. cerevisiae deletion strains, locus YNL298W, strain CLA4, hits give low values 1.01 | S. cerevisiae deletion strains, locus YNL307C, strain MCK1, hits give low values 0.994 | S. cerevisiae deletion strains, locus YNL322C, strain KRE1 (second series), hits give low values 0.979 | S. cerevisiae deletion strains, locus YNL322C, strain KRE1, hits give low values 1.02 | S. cerevisiae deletion strains, locus YNR049C, strain mso1, hits give low values 0.961 | S. cerevisiae deletion strains, locus YNR052C, strain pop2, hits give low values 1 | S. cerevisiae deletion strains, locus YOL006C, strain TOP1, hits give low values 1.37 | S. cerevisiae deletion strains, locus YOL012C, strain htz1 1.2 | S. cerevisiae deletion strains, locus YOL147C, strain pex11, hits give low values 0.995 | S. cerevisiae deletion strains, locus YOR001W, strain rrp6, hits give low values 0.961 | S. cerevisiae deletion strains, locus YOR061W, strain CKA2, hits give low values 1.03 | S. cerevisiae deletion strains, locus YOR069W, strain VPS5, hits give low values 1.02 | S. cerevisiae deletion strains, locus YOR070C, strain gyp1, hits give low values 0.982 | S. cerevisiae deletion strains, locus YOR080W, strain dia2, hits give low values 0.98 | S. cerevisiae deletion strains, locus YOR083W, strain WHI5, hits give low values 0.958 | S. cerevisiae deletion strains, locus YOR106W, strain vam3, hits give low values 0.913 | S. cerevisiae deletion strains, locus YOR136W, strain idh2, hits give low values 1 | S. cerevisiae deletion strains, locus YOR144C, strain elg1, hits give low values 0.996 | S. cerevisiae deletion strains, locus YOR184W, strain ser1, hits give low values 1.02 | S. cerevisiae deletion strains, locus YOR231W, strain MKK1, hits give low values 1.03 | S. cerevisiae deletion strains, locus YOR265W, strain rbl2, hits give low values 0.993 | S. cerevisiae deletion strains, locus YOR270C, strain vph1, hits give low values 0.964 | S. cerevisiae deletion strains, locus YOR290C, strain snf2, hits give low values 0.934 | S. cerevisiae deletion strains, locus YOR316C, strain cot1, hits give low values 1 | S. cerevisiae deletion strains, locus YPL051W, strain arl3, hits give low values 1 | S. cerevisiae deletion strains, locus YPL078C, strain atp4, hits give low values 0.945 | S. cerevisiae deletion strains, locus YPL106C, strain sse1, hits give low values 0.964 | S. cerevisiae deletion strains, locus YPL240C, strain hsp82, hits give low values 0.987 | S. cerevisiae deletion strains, locus YPL241C, strain CIN2, hits give low values 1.02 | S. cerevisiae deletion strains, locus YPL256C, strain CLN2, hits give low values 0.994 | S. cerevisiae deletion strains, locus YPR119W, strain clb2, hits give low values 0.988 | S. cerevisiae deletion strains, locus YPR141C, strain kar3, hits give low values 0.996 | S. cerevisiae deletion strains, locus YPR163C, strain tif3, hits give low values 1 | S. cerevisiae deletion strains, locus YPR167C, strain met16, hits give low values 1.01 | S. cerevisiae deletion strains, strain wtn01, hits give low values 1.01 | S. cerevisiae strains, strain wild type, hits give low values 1.07
